Where a name gives a salt, the structure may show the parent alone.
How the values were obtained:
Settings in all cases: compound concentration in added solution (µM; 5 µl added to 20 µl cells): 10; 18 h
A431 [1] = assay: LBPA endosome anti-LBPA integrated intensity (sum per cell), Z-score; higher = more LBPA staining
Method in brief: (§1)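 In duplicate 384-well imaging plates, 3,500 HeLa MZ or A431 cells in 20 µl per well were seeded onto 5 µl of 10 µM compound solution. The cells were incubated for 18 h, fixed in 4% PFA and stained with 6C4 anti-LBPA antibody, filipin, propidium iodide and CellTracker green before four 20× images were acquired per well. Values are AcuityXpress-normalised Z-scores of per-cell integrated LBPA or filipin intensity, obtained by MetaXpress segmentation over the whole cell or in LBPA endosomes.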

HeLa MZ [2] = assay: as above
Method in brief: as §1

A431 [3] = assay: whole-cell filipin (free cholesterol) integrated intensity, Z-score; higher = more cholesterol staining
Method in brief: as §1

HeLa MZ [4] = assay: as above
Method in brief: as §1

A431 [5] = assay: filipin (cholesterol) integrated intensity within LBPA endosomes, Z-score; higher = more cholesterol in LBPA endosomes
Method in brief: as §1

HeLa MZ [6] = assay: as above
Method in brief: as §1

| Compound | LBPA endosome anti-LBPA integrated intensity (z-score) (A431 [1]) | LBPA endosome anti-LBPA integrated intensity (z-score) (HeLa MZ [2]) | whole-cell filipin (z-score) (A431 [3]) | whole-cell filipin (z-score) (HeLa MZ [4]) | filipin (z-score) (A431 [5]) | filipin (z-score) (HeLa MZ [6]) |
| --- | --- | --- | --- | --- | --- | --- |
| CCN(CC)CCOC(=O)C1(C2CCCCC2)CCCCC1 [Dicyclomine hydrochloride] | -0.0951 | 0.203 | 0.137 | -0.144 | 0.0207 | 0.0362 |
| Nc1nc2ccc(OC(F)(F)F)cc2s1 [Riluzole hydrochloride] | -0.418 | -0.758 | -0.48 | -0.459 | -0.501 | -0.474 |
| CCN(CC)CCNC(=O)COc1ccc(OC)cc1 [Mefexamide hydrochloride] | -0.352 | 0.346 | -0.627 | -0.811 | -0.519 | -0.36 |
| COc1cc([S+](C)[O-])ccc1-c1nc2cccnc2[nH]1 (centres undefined) [Sulmazole] | -0.64 | -1.23 | -0.818 | -0.362 | -0.483 | -0.399 |
| O=C(NCCN1CCOCC1)c1ccc(Cl)cc1 [Moclobemide] | -0.577 | -0.12 | -0.751 | -0.413 | -0.499 | -0.447 |
| Nc1ncnc2c1ncn2C1OC(COP(=O)(O)O)C(O)C1O (centres undefined) [Adenosine 5'-monophosphate monohydrate] | -0.591 | 0.12 | -0.666 | 0.0121 | -0.493 | -0.612 |
| COc1ccc2cc([C@@H](C)C(=O)O)ccc2c1 [(R) -Naproxen sodium salt] | -0.646 | -1.68 | -0.677 | -0.633 | -0.535 | -0.58 |
| CCCc1cc(=O)[nH]c(=S)[nH]1 [Propylthiouracil] | -0.571 | -0.555 | -0.7 | -0.496 | -0.538 | -0.457 |
| COc1nc(C)nc(Cl)c1NC1=NCCN1 [Moxonidine] | -0.127 | 0.511 | -0.0575 | -0.203 | -0.176 | -0.384 |
| CCOC(=O)NNc1nncc2ccccc12 [Todralazine hydrochloride] | -0.642 | -1.72 | -0.897 | -0.795 | -0.572 | -0.622 |
| CC(C)(C#N)c1cc(Cn2cncn2)cc(C(C)(C)C#N)c1 [Anastrozole] | -0.573 | -1.31 | -0.205 | -0.00341 | -0.428 | -0.659 |
| CC(C)(C)NC[C@H](O)COc1cccc2c1CCCC2=O [(-) -Levobunolol hydrochloride] | -0.264 | 1.1 | -0.125 | -0.19 | -0.327 | 0.118 |
| NCc1ccc(S(N)(=O)=O)cc1 [Mafenide hydrochloride] | -0.472 | -0.546 | -0.682 | -0.536 | -0.471 | -0.44 |
| O=C(O)c1cccnc1Nc1cccc(C(F)(F)F)c1 [Niflumic acid] | -0.414 | -0.666 | -0.705 | -0.278 | -0.444 | -0.519 |

— the supplement of paper PMC6607015
